From PubChem BioAssay
NPR1 antag = human Npr1 receptor antagonism; HEK293 hNpr1 GloSensor cGMP, ANP-stimulated luminescence; Potency, µM (top dose mostly 46.3 µM), most hits filed as inhibitors; 1.6% of 76,000 active; AID 1347048; calls by dose curve; further: nearly all actives have a fitted effect of over 60% in size
Target sequence (P16066 whole entry, looked up): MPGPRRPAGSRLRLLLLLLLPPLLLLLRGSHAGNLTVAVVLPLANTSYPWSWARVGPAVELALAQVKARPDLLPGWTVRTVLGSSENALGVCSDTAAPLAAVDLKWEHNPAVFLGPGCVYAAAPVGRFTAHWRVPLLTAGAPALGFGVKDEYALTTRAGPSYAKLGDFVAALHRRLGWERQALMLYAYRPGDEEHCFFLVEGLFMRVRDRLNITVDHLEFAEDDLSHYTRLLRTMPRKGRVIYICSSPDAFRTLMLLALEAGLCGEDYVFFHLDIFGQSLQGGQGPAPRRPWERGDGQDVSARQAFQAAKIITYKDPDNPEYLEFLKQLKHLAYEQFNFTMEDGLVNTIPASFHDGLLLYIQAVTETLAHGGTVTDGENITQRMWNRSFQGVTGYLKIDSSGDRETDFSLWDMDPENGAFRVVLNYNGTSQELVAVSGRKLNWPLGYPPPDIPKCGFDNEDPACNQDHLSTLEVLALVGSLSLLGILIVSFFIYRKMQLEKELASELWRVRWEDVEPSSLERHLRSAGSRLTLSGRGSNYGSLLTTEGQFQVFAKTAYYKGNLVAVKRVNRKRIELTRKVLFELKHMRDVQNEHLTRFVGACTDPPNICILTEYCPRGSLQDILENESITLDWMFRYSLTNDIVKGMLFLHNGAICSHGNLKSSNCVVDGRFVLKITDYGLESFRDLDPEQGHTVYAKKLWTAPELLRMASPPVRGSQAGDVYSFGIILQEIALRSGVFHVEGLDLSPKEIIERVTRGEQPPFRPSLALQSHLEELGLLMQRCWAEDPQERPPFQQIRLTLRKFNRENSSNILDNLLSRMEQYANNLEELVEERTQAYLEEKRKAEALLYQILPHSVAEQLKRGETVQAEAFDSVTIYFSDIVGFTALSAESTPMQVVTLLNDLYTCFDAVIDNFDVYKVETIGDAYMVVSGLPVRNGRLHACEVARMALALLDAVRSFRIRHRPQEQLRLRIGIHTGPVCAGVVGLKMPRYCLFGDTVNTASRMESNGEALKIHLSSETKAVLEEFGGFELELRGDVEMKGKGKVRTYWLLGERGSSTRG
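Compound pre-incubated 30 min at room temperature on GloSensor-loaded HEK293 cells stably carrying hNpr1 and the pGS-40F cGMP biosensor. Stimulation uses hNppA at 0.1 nM final; luminescence is taken at baseline and 20 min post-agonist.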
SNCA expr inhib = SNCA gene expression inhibition. HEK-293 SNCA-luciferase knock-in, luminescence, 24 h. Potency, µM (titrated, usually from 57.2 µM), most hits filed as inhibitors. 0.17% of 140,000 active; further: nearly all actives have a fitted effect of over 45% in size
NIH3T3 tox = kills NIH 3T3 cells | NIH 3T3 viability, CellTiter-Glo ATP luminescence, 48-72 h | Potency, µM (highest dose often 96.7 µM), most hits filed as inhibitors | 4.3% of 94,000 active; further: nearly all actives have a fitted effect of over 55% in size
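Cells were seeded at 400 per well, treated with pin-transferred compound, and kept 48 or 72 hr at 37 °C before CellTiter-Glo addition and luminescence imaging of cellular ATP.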
SNCA viab count = counter-screen for SNCA expression inhibitors: cell viability; HEK-293-SNCA-luc viability, GF-AFC fluorescence, 24 h; AID 1671193; 0.12% of 150,000 active; Potency, µM (series often up to 57.1 µM), actives largely listed as cytotoxic; further: nearly all actives have a fitted effect of over 30% in size
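Cytotoxicity counterscreen: after 24 h compound treatment of genome-edited SNCA-luciferase HEK-293 cells, live-cell protease substrate GF-AFC read by fluorescence after 30 min; activity scaled between DMSO (0%) and medium-only (-100%), curves Hill-fitted.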
FLuc inh = inhibitors of firefly (Photinus pyralis) luciferase | P08659 | purified P. pyralis luciferase, luminescence, biochemical | Potency, µM (highest dose often 115 µM), actives largely listed as inhibitors | 2.5% of 76,000 active; further: nearly all actives have a fitted effect of over 65% in size
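Cell-free enzyme assay, 10nM P. pyralis luciferase, luciferin and ATP each at 10uM. Inhibition profiled over a 6-point titration, read as luminescence.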
HEK cytotox = cytotoxic compounds in HEK 293 cells; AID 1345083; Potency, µM (top dose mostly 115 µM), actives largely listed as inhibitors; HEK 293 viability, ATP luminescence (CellTiter-Glo), 48-72 h; 6.6% of 94,000 active; further: nearly all actives have a fitted effect of over 60% in size
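250 HEK 293 cells/well; compound by pintool; incubated 48 or 72 hr at 37 degree Celsius; CellTiter-Glo added, 10 min RT, luminescence imaged.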
Hits are given with their value; – = inactive; ? = inconclusive; · = no result given; [ ] = remark or other dose. Hits are enriched below; roughly 7.2% of the tested compounds scored in any of these assays. Unless noted, the call rests on the fitted dose curve; in most records, active means well fitted curve in the direction sought with a large enough effect; inconclusive means small, poorly fitted or top-dose-only effect, or another doubt; inactive means no such curve, though single readings can be large; an effect the other way counts as inactive or inconclusive.

SMILES	NPR1 antag	SNCA expr inhib	NIH3T3 tox	SNCA viab count	FLuc inh	HEK cytotox
Cn1ncc2c(C(=O)Nc3ccccc3F)cc(-c3ccc(C(F)(F)F)cc3)nc21	·	·	35.5µM	·	·	?
O=C(NC1CCN(Cc2cccc(-c3ccc(F)c(F)c3)c2)CC1)c1ccc(Cl)nc1	·	·	25µM	·	·	?
COc1ccc(CN2CCNc3cnc(Nc4cccnc4)cc3C2)cc1O	–	–	?	–	–	?
O=C1CN(Cc2cccc(-c3ccsc3)c2)CCN1c1cc(Cl)ncn1	–	–	?	–	–	79.4µM
COc1ccccc1-c1ccc2ncc(Nc3cccnc3OC)n2n1	–	–	?	–	–	?
COc1ccc(CC(=O)Nc2cc(-c3cn4cccnc4n3)ccc2OC)cc1	·	–	·	–	·	·
COc1ccccc1NC(=O)Cn1c(-c2ccc(Cl)cc2)nc(C)cc1=O	–	–	?	–	–	?
COc1cccc(Nc2cnc3ccc(-c4ccccc4OC)nn23)c1	–	–	?	–	–	79.4µM
CC1=C[C@@H](CNC(=O)C2CCCCC2)[C@H](C(C)C)C[C@H]1Cc1nc2ccc(C)cc2[nH]1	–	?	?	?	–	?
O=C(c1cn(C2CCCCC2)nn1)N1CCCC(C(=O)N2CCOCC2)C1 (configuration not stated)	–	–	–	–	–	–
CN1CC2(CCOC2)N(C2CCN(C(=O)COc3ccccc3)CC2)C1=O (configuration not stated)	·	–	–	–	·	–
COc1ccc(Nc2cnc3ccc(N4CCOCC4)nn23)cn1	–	–	?	–	–	?
O=C(NCc1ccccc1)C1(Oc2ccc(Cl)cc2)CCNCC1	–	–	?	–	–	?
O=C(O)C1CCc2sc(C(=O)N3CCCCCC3)cc2C1 (configuration not stated)	–	–	?	–	15.8µM	–
OC[C@@H]1CNC[C@H]1C1CCN(Cc2ccc(OC(F)(F)F)cc2)CC1	–	?	?	–[12.5 µM]	–	39.8µM
O=C(NC1C[C@H]2CC[C@@H](C1)N2C(=O)CCC1CCCC1)c1ccncc1 (some centres not stated)	?	–	–	–	–	?
CCc1ccc(-c2nc(SCC(=O)NCC3CCCO3)c(-c3ccc(F)cc3)[nH]2)cc1 (configuration not stated)	·	–	·	–	·	·
O=C(NC1CC1)c1nc(-c2cc(Cl)cc(Cl)c2)c2ccccn12	–	–	–	–	–	?
Cc1noc2nc(C(C)C)cc(C(=O)NC3CCCc4c3[nH]c3c(Cl)cccc43)c12 (configuration not stated)	–	–	?	–	–	35µM
CC(C)n1cc(C(=O)NCc2cccnc2Oc2ccc(F)cc2F)cn1	–	–	?	–	–	?
CCCN1CCC2(CCN(C(=O)OC)CC2)Oc2ccccc21	–	–	?	–	–	100µM
CNC(=O)CC1CCOC2(CCN(C(=O)Nc3ccc4c(c3)OCCO4)CC2)C1 (configuration not stated)	–	–	–	–	?	–
COc1ccc2nc([C@H]3CCN(Cc4cccc(Cl)c4)C3)[nH]c2c1	?	?	?	–	–	?
COc1ccc(-c2cc3c(=O)n(CCNC(=O)c4ccoc4)ccn3n2)cc1	–	–	–	–	?	22µM
Cn1cccc1C(=O)N1CCC(N2C(=O)C3(CCCC3)C2c2ccccc2)CC1 (configuration not stated)	–	?	–	–[12.5 µM]	–	45µM
SMILES	NPR1 antag	SNCA expr inhib	NIH3T3 tox	SNCA viab count	FLuc inh	HEK cytotox
Cn1cc(CN[C@H]2[C@H](O)[C@H](O)C[C@@H]2c2cccnc2)c2ccccc21	–	?	?	–	–	100µM
COc1cccc(-c2ccc(CN3CCCC(NC(=O)Cc4cccc(Cl)c4)C3)cc2)c1 (configuration not stated)	·	–	?	?	·	?
COc1ccc2nc([C@H]3CCN(Cc4ccc(F)cc4)C3)[nH]c2c1	–	–	112µM	–	50µM	79µM
Cc1cc(C)cc(-c2ccc(CN3CCCC3C(=O)NCc3cccs3)cc2)c1 (configuration not stated)	·	–	?	–	·	?
COc1cc(NC(=O)c2cn(C3CCCC3)c(=O)c3c2c2ccccc2n3C)cc(OC)c1OC	·	–	·	–	·	·
O=C(CCl)Nc1cccc(NC2=NS(=O)(=O)c3ccccc32)c1	·	·	·	29.9µM	·	·
Fc1ccc(N2CCN(CCC3OCCc4ccccc43)CC2)cc1 (configuration not stated)	·	·	·	–	·	·
COc1ccc2nc([C@H]3CCN(Cc4ccccc4)C3)[nH]c2c1	–	–	?	–	22µM	?
N#CC1(c2ccc(-c3cccc(CN4CCOCC4)c3)cc2)CCCC1	–	–	?	–	35µM	?
CN1CCC(NC(=O)c2cccc3c2CCN3C(=O)Nc2ccccc2)CC1	–	–	?	–	22.4µM	–
CC(C)CNC(=O)CC(c1cccc([N+](=O)[O-])c1)c1c[nH]c2ccccc12 (configuration not stated)	–	?	?	–	–	79.4µM
CCOC(=O)CSc1nc2ccc(NC(=O)c3ccccc3)cc2s1	·	–	·	?	·	·
O=C(Nc1ccccc1F)N1CC(Oc2ccc(-c3nc(-c4ccccc4)no3)cc2)C1	–	–	–	–	?	–
COc1ccc(-c2ccc(C(=O)N3CCCC3)cc2)nn1	·	·	18µM	·	·	25µM
O=[S+]([O-])(c1ccccc1)N1CCN(Cc2ccccc2-c2ccccc2F)CC1	·	–	?	–[12.5 µM]	·	22µM
CN(C)C(=O)NC1CCCN(c2ccc3nnc(-c4ccccc4)n3n2)C1 (configuration not stated)	·	·	44.7µM	·	·	?
CC(C)CCNC(=O)c1cnc2n1CCN(CCCc1ccccc1)CC2	–	?	?	–	–	?
O=C(CCc1c[nH]c2ccccc12)N1CCC[C@H]1c1nc(-c2ccc(F)cc2)n[nH]1	·	–	?	?	·	40µM
Cc1cccc(C(=O)NCC(c2ccc3c(c2)OCO3)N2CCN(c3ccccc3F)CC2)c1 (configuration not stated)	·	?	·	–	·	·
COCCC(=O)N1C[C@@H](Oc2ccccc2)C[C@@H]1C(=O)N1CCOCC1	–	–	?	–	–	–
COCCN1CCCCCC(O)c2cc(C(=O)Nc3cc(C)ccc3OC)ccc21 (configuration not stated)	–	–	?	–	?	44.7µM
O=C(NCC1CN(C(=O)Cc2ccc(OC(F)(F)F)cc2)CC12CN(c1ccccc1)C2)Nc1ccccc1 (configuration not stated)	–	?	28µM	?	–	?
Cc1ccc([S+](=O)([O-])NC2CCN(Cc3ccc(-c4ccsc4)cc3)C2)cc1 (configuration not stated)	·	–	?	–	·	45µM
CCOC(=O)C1CCN(C(=O)c2cc(-c3ccncc3)cn2Cc2ccccc2C)CC1	–	?	?	?	–	?
O=C(Cc1cccc(F)c1)NCCn1ccn2nc(-c3ccc(F)cc3)cc2c1=O	–	–	–	–	?	?
